# Experimental data reported in the supplement of paper PMC4466140.
# B1: unnamed (peptide)
# chain: APERAVPILPPRNNV
# Key:
# Assay in all cases: SPOT peptide array binding signal intensity (averaged, normalized) (arbitrary units (background-subtracted, floor 0; scale differs between SH3 domains)); higher = stronger binding of the SH3 domain to the peptide
# AgAbp1 = target: AgAbp1
# How it was run: (§1)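 SH3 domains from four yeast species were expressed as GST fusions in E. coli BL21(DE3) and purified on glutathione Sepharose. Each was incubated at 10 μg/ml overnight at 4°C in TBS-based blocking buffer on cellulose membranes bearing synthetic 15-mer peptides, in which serines replaced cysteines. Bound protein was detected with anti-GST antibody, an HRP anti-mouse secondary and luminol, then imaged and quantified with Genespotter. The binding signal is the normalized, background-subtracted spot intensity averaged over replicates, in arbitrary units that are not the same from one domain to another.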
# AgBbc1 = target: AgBbc1
# How it was run: as §1
# AgBem1-D1 = target: AgBem1-D1
# How it was run: as §1
# AgBzz1-D1 = target: AgBzz1-D1
# How it was run: as §1
# AgBzz1-D2 = target: AgBzz1-D2
# How it was run: as §1
# AgCyk3 = target: AgCyk3
# How it was run: as §1
# AgFus1 = target: AgFus1
# How it was run: as §1
# AgHof1 = target: AgHof1
# How it was run: as §1
# AgHse1 = target: AgHse1
# How it was run: as §1
# AgLsb1 = target: AgLsb1
# How it was run: as §1
# AgLsb4 = target: AgLsb4
# How it was run: as §1
# AgMyo5 = target: AgMyo5
# How it was run: as §1
# AgNbp2 = target: AgNbp2
# How it was run: as §1
# AgRvs167 = target: AgRvs167
# How it was run: as §1
# AgSho1 = target: AgSho1
# How it was run: as §1
# AgSla1-D1-D2 = target: AgSla1-D1-D2
# How it was run: as §1
# AgSla1-D3 = target: AgSla1-D3
# How it was run: as §1
# CaAbp1-D1 = target: CaAbp1-D1
# How it was run: as §1
# CaAbp1-D2 = target: CaAbp1-D2
# How it was run: as §1
# CaBbc1 = target: CaBbc1
# How it was run: as §1
# CaBem1-D1 = target: CaBem1-D1
# How it was run: as §1
# CaBzz1-D1 = target: CaBzz1-D1
# How it was run: as §1
# CaBzz1-D2 = target: CaBzz1-D2
# How it was run: as §1
# CaCyk3 = target: CaCyk3
# How it was run: as §1
# CaFus1 = target: CaFus1
# How it was run: as §1
# CaHof1 = target: CaHof1
# How it was run: as §1
# CaHse1 = target: CaHse1
# How it was run: as §1
# CaLsb1 = target: CaLsb1
# How it was run: as §1
# CaLsb4 = target: CaLsb4
# How it was run: as §1
# CaMyo5 = target: CaMyo5
# How it was run: as §1
binder,measurement,setting,value
B1,SPOT peptide array binding signal intensity,AgAbp1,7.5
same,SPOT peptide array binding signal intensity,AgBbc1,160
same,SPOT peptide array binding signal intensity,AgBem1-D1,47.5
same,SPOT peptide array binding signal intensity,AgBzz1-D1,84.5
same,SPOT peptide array binding signal intensity,AgBzz1-D2,10.5
same,SPOT peptide array binding signal intensity,AgCyk3,9
same,SPOT peptide array binding signal intensity,AgFus1,≤ 0
same,SPOT peptide array binding signal intensity,AgHof1,11.5
same,SPOT peptide array binding signal intensity,AgHse1,24.5
same,SPOT peptide array binding signal intensity,AgLsb1,109
same,SPOT peptide array binding signal intensity,AgLsb4,2180
same,SPOT peptide array binding signal intensity,AgMyo5,≤ 0
same,SPOT peptide array binding signal intensity,AgNbp2,≤ 0
same,SPOT peptide array binding signal intensity,AgRvs167,87.8
same,SPOT peptide array binding signal intensity,AgSho1,≤ 0
same,SPOT peptide array binding signal intensity,AgSla1-D1-D2,≤ 0
same,SPOT peptide array binding signal intensity,AgSla1-D3,0.5
same,SPOT peptide array binding signal intensity,CaAbp1-D1,11
same,SPOT peptide array binding signal intensity,CaAbp1-D2,14
same,SPOT peptide array binding signal intensity,CaBbc1,418
same,SPOT peptide array binding signal intensity,CaBem1-D1,2
same,SPOT peptide array binding signal intensity,CaBzz1-D1,≤ 0
same,SPOT peptide array binding signal intensity,CaBzz1-D2,28.5
same,SPOT peptide array binding signal intensity,CaCyk3,42.5
same,SPOT peptide array binding signal intensity,CaFus1,24
same,SPOT peptide array binding signal intensity,CaHof1,3.5
same,SPOT peptide array binding signal intensity,CaHse1,7.25
same,SPOT peptide array binding signal intensity,CaLsb1,≤ 0
same,SPOT peptide array binding signal intensity,CaLsb4,2970
same,SPOT peptide array binding signal intensity,CaMyo5,≤ 0
